Screening data deposited in PubChem by National Center for Advancing Translational Sciences (NCATS).
DT40 TDP1 CPT – DT40-hTDP1 cell growth loss with CPT; AID 686979; chicken DT40 Tdp1-/-;hTDP1 cells + 20 nM CPT, ATP luminescence, 48 h; Potency, µM (doses to about 46.2 µM), without a hit: top-dose activity change, negative = growth inhibition, hits mostly inhibitors; hit rate 12% among 420,000; also: % is scaled to controls: 0 for no effect and ±100 for the full control effect; nearly all actives have a fitted effect of over 55% in size
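Cell growth measured by CellTiter-Glo luminescence after a minimum 48 h, 37 C compound exposure with 20 nM CPT in Tdp1-knockout DT40 cells stably expressing hTDP1, seeded 400/well; qHTS titration format.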
TDP1 block – blocks human tyrosyl-DNA phosphodiesterase 1. Q9NUW8. recombinant TDP1, AlphaScreen DNA substrate cleavage. hit rate 0.28% among 350,000. Potency, µM (series often up to 130 µM), for inactives: at the highest dose activity change, negative = inhibition, hits mostly inhibitors; also: % is scaled to controls: 0 for no effect and ±100 for the full control effect; nearly all actives have a fitted effect of over 40% in size
Target sequence (Q9NUW8 whole entry, looked up): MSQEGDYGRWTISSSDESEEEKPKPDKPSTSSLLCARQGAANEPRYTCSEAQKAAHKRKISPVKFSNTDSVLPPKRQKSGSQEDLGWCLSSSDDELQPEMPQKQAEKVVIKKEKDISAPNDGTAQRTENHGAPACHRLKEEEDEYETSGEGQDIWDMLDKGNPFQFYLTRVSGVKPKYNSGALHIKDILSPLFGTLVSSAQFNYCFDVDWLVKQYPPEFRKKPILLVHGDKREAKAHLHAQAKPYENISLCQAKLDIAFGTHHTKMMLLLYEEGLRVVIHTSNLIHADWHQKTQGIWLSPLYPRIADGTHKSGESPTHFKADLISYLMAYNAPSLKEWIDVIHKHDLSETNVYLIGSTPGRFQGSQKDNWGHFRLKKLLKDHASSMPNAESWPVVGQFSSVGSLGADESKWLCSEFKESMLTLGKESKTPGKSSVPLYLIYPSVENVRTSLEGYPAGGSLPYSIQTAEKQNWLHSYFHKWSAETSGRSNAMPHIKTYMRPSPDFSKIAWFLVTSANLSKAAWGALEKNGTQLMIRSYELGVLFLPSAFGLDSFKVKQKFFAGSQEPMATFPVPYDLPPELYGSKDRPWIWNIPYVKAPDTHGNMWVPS
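AlphaScreen read-out: signal falls as enzyme removes the 3' tyrosine-FITC from a 5'-biotinylated DNA oligo (15 nM, 5 min, RT). Enzyme was E. coli-made recombinant Tdp1 at 1 nM, exposed to compound for 15 min beforehand; beads 10 ug/ml, 10 min.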
ClpP mod – qHTS Assay for Activators of ClpP; ATP-dependent Clp protease proteolytic subunit (Bacillus subtilis (strain 168)), P80244; purified B. subtilis ClpP, FRET peptide cleavage, 20 min; Potency, µM (top dose mostly 57.5 µM), for the others: at the top dose activity change, negative = active; hit rate 1.9% among 340,000; active = well fitted falling curve with a large enough effect; inconclusive = small, poorly fitted or top-dose-only effect; inactive = no such curve, though single readings can be large or run the other way; also: the source files actives as falling curves though it sought activators and does not explain the sign; nearly all actives have a fitted effect of over 65% in size
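Purified B. subtilis ClpP, 10 microg/mL final in Tris/HCl pH8 with KCl, BSA, glycerol and Tween-20, cleaved an Abz/nitrotyrosine-quenched decapeptide. Fluorescence (ex 320, em 430) was read at 0 and 20 min at room temperature. Delta was normalized to 5.8 microM ADEP and DMSO/no-enzyme controls.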
TDP1 cell noCPT – qHTS for Inhibitors of human tyrosyl-DNA phosphodiesterase 1 (TDP1): qHTS in cells in absence of CPT. DT40 Tdp1-/- hTDP1 cells, no CPT, ATP luminescence, 48 h. Potency, µM (highest dose often 46.2 µM), without a hit: at the highest dose activity change, negative = growth inhibition, hits mostly inhibitors. hit rate 15% among 420,000; also: % is scaled to controls: 0 for no effect and ±100 for the full control effect; nearly all actives have a fitted effect of over 55% in size
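Chicken DT40 Tdp1-/- cells complemented with human TDP1, screened without camptothecin (DMSO vehicle only), 400 cells/well. Compounds pin-transferred, cells incubated at 37 °C for at least 48 hr. Growth read as ATP-dependent luminescence (CellTiter-Glo, 30 min at RT).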
The depositor's hits bear a star; ? = inconclusive; / = no result given; [ ] = another dose, or the depositor's remark. In the library only some 17% were active in any assay of this set; here they are far more common. Unless noted, calls follow the shape of the dose curve; as a rule, active = well fitted curve in the direction sought with a large enough effect; inconclusive = small, poorly fitted or top-dose-only effect, or another doubt; inactive = no such curve, though single readings can be large; an effect the other way counts as inactive or inconclusive. Potency is read from the fitted curve at half-maximal effect.

SMILES | DT40 TDP1 CPT | TDP1 block | ClpP mod | TDP1 cell noCPT
CCOc1ccc2c(c1)C(=NNC(=O)c1ccccn1)c1cc(OCC)ccc1-2 | ? | / | -0.3% | ?
Cc1ccc(NC(=O)NC2CCCCCCC2)cc1C | ? | -3.5% | -1.9% | -6.3%
CCCCCC/C(C=O)=C\c1ccccc1 | 3.6% | 5.4% | 2.0% | -18.8%
CCCCNC(=O)C1C(c2ccccc2)=Nc2ccccc2N1C(=O)c1ccc(C(F)(F)F)cc1 (centres undefined) | ? | / | -4.3% | 14.6µM*
Cc1cc(F)ccc1S(=O)(=O)N1CCCOC1CNC(=O)C(=O)NC1CCCCC1 (centres undefined) | -10.7% | 1.8% | -1.2% | -13.1%
CCNc1nc(NC(C)C)nc(N(C#N)CCOc2ccccc2)n1 | 23.1µM* | 2.3% | 0.0% | 23.1µM*
CCCn1c2ccccc2c2cnn(CC(=O)Nc3cc(OC)c(OC)c(OC)c3)c(=O)c21 | ? | 3.7% | -24.2% | ?
COc1cc(-c2nnc(SCC(=O)/C(C#N)=C(\C)N)o2)cc(OC)c1OC | ? | 2.1% | 14.1µM* | ?
Cc1c(CC(=O)N[C@@H](C)C(=O)O)c(=O)oc2cc3c(cc12)CCC(C)(C)O3 | 11.0% | / | 4.5% | -22.7%
O=C(Nc1cccc(-c2nc3ccccc3[nH]2)c1)c1c(F)cccc1F | 14.6µM* | -4.8%[12.3 µM] | -27.6% | 10.3µM*
C=CCn1c(CNC(=O)c2ccccc2F)nnc1SCc1nc2ccccc2c(=O)[nH]1 | 0.5% | 8.1% | / | -1.5%
COc1ccc(CCNC(=O)CCn2c(=O)c3ccccc3n(Cc3c(C)cc(C)cc3C)c2=O)cc1OC | -0.6% | -1.8% | 0.6% | -0.7%
COC(=O)[C@@]12C[C@@H](CC(=O)NCCCN3CCCC3=O)C(=O)N(Cc3ccccc3)C1=CCC(C)(C)C2 | 10.8% | / | -1.1% | -26.8%
COc1cccc(C(=O)Nc2nnc(-c3cccs3)o2)c1 | 16.4µM* | 9.8% | 0.1% | ?
O=C1[C@H]2[C@H](C=CC[C@H]2C(=O)N2CCN(c3ccccc3)CC2)CCN1Cc1ccccc1 | ? | / | -2.1% | 14.1µM*
Cc1cc(C)c2c(=O)cc(C(=O)NCc3ccc(S(N)(=O)=O)cc3)oc2c1 | 8.2% | 3.7% | -0.2% | ?
COc1ccc(CCNS(=O)(=O)c2cc(-c3onc(C)c3C)ccc2OC)cc1OC | -23.6% | 2.6% | -0.1% | ?
CC1Cc2ccccc2N1C(=O)CN1CCc2ccccc2C1 (centres undefined) | ? | 2.0% | 0.9% | 25.9µM*
CCCCCC(CC(=O)NO)C(=O)NC(C(=O)N1CCCC1CO)C(C)C (centres undefined) | 2.59µM* | / | -1.8% | 1.84µM*
CNC(C)C(=O)NC(C(=O)N1CCCC1C(=O)NNc1ccccc1)C(C)C (centres undefined) | 20.7% | -8.9% | -1.5% | 0.2%
Cc1ccc(C)c(S(=O)(=O)N2CCCOC2CNC(=O)C(=O)NCc2ccccn2)c1 (centres undefined) | -7.6% | 0.2% | -1.1% | -6.3%
O=S(=O)(c1ccc2c(c1)OCCO2)C1CCN(S(=O)(=O)c2c(F)cccc2F)CC1 | / | -0.4% | / | /
O=C(NC(=S)NNC(=O)c1ccccc1O)c1cccnc1 | ? | 1.2% | -0.2% | 20.6µM*
COCCn1ccc2c(OCC(=O)NCc3ccc(C)cc3)cccc2c1=O | -5.2% | / | 28.2µM* | 0.2%
C[C@@H]1CN([C@@H](C)CO)C(=O)CCCn2nncc2CO[C@@H]1CN(C)S(=O)(=O)c1ccc(Oc2ccccc2)nc1 | ? | / | -1.8% | ?
SMILES | DT40 TDP1 CPT | TDP1 block | ClpP mod | TDP1 cell noCPT
Nc1ncnc2c1nc(Cl)n2C1OC(CO)C(O)C1O (centres undefined) | 0.366µM* | 10.9%[56.1 µM] | / | 0.461µM*
CC(C)COC(=O)Cc1c(O)c2ccccc2[nH]c1=O | -0.4% | 4.9% | 28.2µM* | ?
COc1ccc(-c2noc(N3CCC(C(=O)N4CCN(c5cccc(OC)c5)CC4)CC3)n2)cc1 | 6.51µM* | 5.4% | 0.9% | 3.26µM*
CC(=O)C1CCC2C3CCC4=CC(=O)CCC4(C)C3(F)C(O)CC12C (centres undefined) | 23.1µM* | / | 0.9% | 23.1µM*
COC(=O)c1ccc(-c2ccc(/C=N/NC(=O)CC3(C)OCCCO3)o2)cc1 | -10.2% | 2.4% | / | ?
C[n+]1ccc(/C=C/c2ccc3ccccc3c2)cc1 | ? | 7.3% | / | ?
O=[N+]([O-])c1ccccc1S(=O)(=O)NCc1ccccn1 | -11.9% | / | -3.5% | 12.3%
CC1(C)Cc2cccc(Oc3cc(NN4CCCCC4)c([N+](=O)[O-])cc3[N+](=O)[O-])c2O1 | ? | / | -0.1% | 16.4µM*
COc1ccc(CCC(C)NCc2ccccc2OC)cc1 (centres undefined) | 25.9µM* | 4.4% | -0.6% | ?
Cc1ccc(S(=O)(=O)NCCc2nnc3ccc(SCc4ccccc4C)nn23)cc1 | 16.4µM* | 2.6% | -4.0% | 16.4µM*
COc1cc(/C=C2/C(=O)ON=C2c2ccccc2)ccc1O | 23.1µM* | 0.0% | -0.7% | 18.4µM*
CC1(C)CC(=O)c2cc(-c3nc(-c4ccc(Cl)cc4)cs3)c(=O)n(-c3ccc(Cl)cc3)c2C1 | -10.6% | -3.6% | -21.5% | -7.8%
COc1ccc(C2CC(=O)N(C)c3ccccc3S2)cc1OC (centres undefined) | 20.6µM* | 8.1% | / | ?
Cc1ccc(/C=C/C(=O)Nc2ccc(S(=O)(=O)Nc3onc(C)c3C)cc2)cc1 | -4.4% | / | / | 0.2%
Cc1cc(C)c2sc(NNC(=O)c3ccc(S(=O)(=O)N4CCc5ccccc5C4)cc3)nc2c1 | 3.26µM* | 10.5% | -2.0% | 2.59µM*
CCNc1cc2n(c(=O)n1)CCc1cc(OC)c(OC)cc1-2 | -0.1% | 3.2% | 28.2µM* | -17.1%
CCN(c1ccccc1)S(=O)(=O)c1nnc(NC(=O)COc2ccccc2F)s1 | -15.3% | -2.6% | -1.3% | -19.6%
Nc1ccc2c(c1)C(=NO)c1cc([N+](=O)[O-])ccc1-2 | 0.581µM* | / | 1.8% | 2.06µM*
Cc1ccccc1NC(=S)NCc1ccccc1 | 29.1µM* | 7.7% | -2.2% | 23.1µM*
CC(C)c1nn2c(=O)cc(COC(=O)c3cccc(NC(=O)CCc4ccccc4)c3)nc2s1 | 10.8% | -3.8% | 4.5% | -10.8%
COc1ccc(CCNC(=O)CCCCn2c(=O)c3ccccc3n(Cc3ccc(Cl)cc3)c2=O)cc1OC | 23.1µM* | -0.9% | -13.8% | ?
